# How the values were obtained:
# [1] = test system: Human papillomavirus type 1a protein E7 (residues 44-93); assay: HPV1a E7 fragment binders on microarrays, primary screen, biochemical, small-molecule microarray, residues 44-93, 635 nm fluorescence (AID 1108); conditions: small-molecule microarray binding, fluorescence 635 nm; higher = more signal;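 also: E7 fragment applied at 1 µg/mL in TBST for 1 h at 4 C; score combines spot fluorescence with its signal to noise ratio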
# [2] = modulators of HCV replicon luciferase signal, primary screen, HCV replication inhibitor project, Huh7 cells, luciferase reporter (AID 1109); conditions: 48 h, higher = more signal;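 also: huh7 hepatoma cells harbouring a luciferase neomycin HCV replicon reporter; luciferase luminescence as measure of HCV replicon replication; test concentration not given here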
# [3] = target: Left-right determination factor 2 (Homo sapiens) (UniProt O00292); assay: LEFTY2 binders on small-molecule microarrays, primary screen, biochemical, small-molecule microarray, 635 nm fluorescence scan (AID 1110); conditions: LEFTY2 binding, higher = more signal
# Left-right determination factor 2 (Homo sapiens), sequence (O00292 whole entry, looked up): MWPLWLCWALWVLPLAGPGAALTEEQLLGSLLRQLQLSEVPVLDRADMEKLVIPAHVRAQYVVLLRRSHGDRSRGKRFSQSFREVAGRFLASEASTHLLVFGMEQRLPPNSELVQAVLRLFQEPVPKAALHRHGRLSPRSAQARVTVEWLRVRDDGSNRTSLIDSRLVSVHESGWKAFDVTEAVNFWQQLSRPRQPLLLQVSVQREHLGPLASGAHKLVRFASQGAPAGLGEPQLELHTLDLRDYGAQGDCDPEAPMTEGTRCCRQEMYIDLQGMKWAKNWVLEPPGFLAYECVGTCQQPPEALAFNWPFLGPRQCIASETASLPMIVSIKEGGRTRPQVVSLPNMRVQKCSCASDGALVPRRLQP
# [4] = target: Calmodulin-1 (Homo sapiens) (UniProt P0DP23); assay: CALM1 binders on microarrays, EGTA buffer, profiling panel, biochemical, small-molecule microarray, Cy5-labelled CALM1 (AID 1111); conditions: Cy5-CALM1 binding fluorescence, higher = more signal;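 also: labelled calmodulin applied in Tris saline Tween buffer holding calcium plus EGTA and DTT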
# [5] = target: Calmodulin-1 (Homo sapiens) (UniProt P0DP23); assay: calcium-bound CALM1 binders on microarrays, profiling panel, artefact control for SMM control-protein annotation, biochemical, small-molecule microarray, Cy5-labelled CALM1, plus calcium (AID 1112); conditions: Cy5-CALM1 binding fluorescence, higher = more signal;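 also: score merges spot fluorescence with signal to noise from triplicate slides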
# [6] = small-molecule microarray binders of probe aWnt5a, primary screen, biochemical, biotinylated probe, 635/667 nm fluorescence (AID 1113); conditions: higher = more signal;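 also: score merges 667 nm fluorescence intensity with signal-to-noise per printed feature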
# [7] = small-molecule microarray binders of probe aShh, primary screen, biochemical, biotinylated probe, 635/667 nm fluorescence (AID 1114); conditions: higher = more signal;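 also: probe is biotin-labelled aShh protein from a stem cell growth factor screen; measures binding of labelled protein to compounds printed on the slide; score merges feature fluorescence at 667 nm with signal-to-noise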
# [8] = small-molecule microarray binders of probe aNog, primary screen, biochemical, biotinylated probe, 635/667 nm fluorescence (AID 1115); conditions: higher = more signal;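 also: probe is biotinylated aNog protein used at 0.15 µg/mL for 1 h at 4 C; z-score combines 667 nm fluorescence of each spot with its signal to noise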
# [9] = target: Torsin-1A-interacting protein 1 (Homo sapiens) (UniProt Q5JTV8); assay: LAP1 binders from COS7 cell lysate, primary screen, small-molecule microarray, 635/667 nm fluorescence (AID 1116); conditions: COS7-hLAP1 lysate binding, 635 nm fluorescence, higher = more signal
# Torsin-1A-interacting protein 1 (Homo sapiens), sequence (Q5JTV8 whole entry, looked up): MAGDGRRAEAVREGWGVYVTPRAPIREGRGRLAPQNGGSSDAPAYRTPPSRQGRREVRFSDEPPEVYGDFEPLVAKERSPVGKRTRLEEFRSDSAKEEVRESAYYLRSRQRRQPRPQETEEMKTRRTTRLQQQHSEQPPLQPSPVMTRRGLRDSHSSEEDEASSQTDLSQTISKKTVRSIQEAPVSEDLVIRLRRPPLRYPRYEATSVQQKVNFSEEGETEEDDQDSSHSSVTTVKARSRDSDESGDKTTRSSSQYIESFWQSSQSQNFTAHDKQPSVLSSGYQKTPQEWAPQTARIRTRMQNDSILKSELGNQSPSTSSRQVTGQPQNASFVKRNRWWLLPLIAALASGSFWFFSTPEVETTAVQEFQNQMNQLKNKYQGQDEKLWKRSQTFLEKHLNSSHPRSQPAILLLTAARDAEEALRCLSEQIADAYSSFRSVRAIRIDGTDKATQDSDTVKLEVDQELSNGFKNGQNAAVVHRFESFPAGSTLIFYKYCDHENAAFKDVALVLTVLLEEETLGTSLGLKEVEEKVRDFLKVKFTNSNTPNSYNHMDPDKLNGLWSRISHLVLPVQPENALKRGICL
# [10] = target: Alpha-bungarotoxin (Bungarus multicinctus) (UniProt P60615); assay: alpha-bungarotoxin binders on microarray, profiling panel, artefact control for SMM control protein annotation, biochemical, small-molecule microarray, Alexa647 label, 635/667 nm fluorescence (AID 1117); conditions: alpha-BTX-A647 binding fluorescence, higher = more signal
# Alpha-bungarotoxin (Bungarus multicinctus), sequence (P60615 whole entry, looked up): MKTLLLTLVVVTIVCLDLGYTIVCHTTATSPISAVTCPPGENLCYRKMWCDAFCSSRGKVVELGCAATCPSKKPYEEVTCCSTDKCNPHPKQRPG
Compound,composite z-score [1],z-score [2],composite z-score [3],composite z-score [4],composite z-score [5],composite z-score [6],composite z-score [7],composite z-score [8],composite z-score [9],composite z-score [10]
C#C[C@H](O[Si](C#Cc1ccccc1)(C(C)C)C(C)C)c1ccccc1,-0.285,-0.733,-0.962,-0.226,0.418,-0.162,-0.154,-0.333,-0.246,0.821
C[C@@H]1NC(=O)CC=C[C@@H](C)[C@@H]2C=C[C@H](O)[C@@H](COC(=O)[C@H](C)NC(=O)CC=C[C@@H](C)[C@@H]3C=C[C@H](O)[C@@H](COC1=O)O3)O2,0.0804,0.128,0.0183,-0.417,-0.0969,-0.172,-0.426,-0.134,-0.166,-0.64
COc1ccc([Si](C)(C)[C@H]2[C@H](CC(=O)N(CCO)Cc3ccccc3)O[C@@]3(C(=O)N(C)c4ccccc43)[C@@H]2C)cc1,1.3,-3.22,0.664,-0.416,-0.398,-0.0182,-0.141,-0.52,0.188,0.238
C=CCOC(=O)[C@@H]1[C@H]2C(=O)O[C@H](c3ccccc3)[C@H](c3ccccc3)N2[C@H](c2ccc(OCCOC(=O)[C@H]3C[C@H]4C(=O)N5CCC[C@H]5C(=O)N4[C@H]3c3ccc(O)cc3)cc2)[C@@]12C(=O)Nc1ccccc12,-0.747,-1.31,0.382,1.27,0.699,0.0047,0.14,0.305,0.87,1.33
C[C@@H]1C=CCC(=O)OC[C@H]2O[C@@H](C=C[C@@H]2O)[C@H](C)C=CCC(=O)OC[C@H]2O[C@H]1C=C[C@@H]2O,0.14,-0.541,1.53,-0.365,-2.23,0.275,0.186,0.854,0.196,-0.22
O=C1C2C=CC(C(O)C#Cc3ccccc3)N(Nc3ccccc3)C2C(=O)N1c1ccccc1 (stereo not given),-0.369,-0.049,-0.365,0.482,0.373,-0.096,-0.16,0.839,0.945,0.472
COC(=O)Cn1c(C(=O)N2CCCC2)cc2c1C[C@H]1CN(C(=O)c3ccccc3)[C@@](Cc3ccc(OC)cc3)(C(=O)OC)[C@@H]21,1.44,-1.21,-0.304,1.55,0.367,0.129,0.593,1.83,0.478,0.841
CCOC(=O)C[C@H]1[C@H](OC(=O)c2cc3ccccc3oc2=O)[C@@H](NC(=O)c2ccc3ccccc3c2)c2cc(OCCCO)ccc2N1C(=O)c1ccc2ccccc2n1,-0.0309,-1.15,0.57,-0.0337,-0.463,0.0554,-0.138,0.193,0.529,0.992
CC(=O)NCCCC[C@@H]1NC(=O)[C@H]2C[C@@H](C(=O)NCCCCCCN(C)C)[C@@H](c3cccc(OCCO)c3)N2C1=O,1.37,1.33,1.45,-1.81,-1.32,-0.0185,0.323,-0.0083,2.25,1.41
CC(C)[C@H]1NC(=O)[C@@]23C(=O)N[C@@H](Cc4ccccc4)C2[C@H](C)[C@@]2(C)O[C@H]2C3/C=C/C/C=C\CNC(=O)[C@H](C)NC1=O (stereo not given in full),-0.473,0.631,-0.796,-0.703,-0.751,-0.284,-0.367,-0.32,-0.198,-1.12
CN1C(=O)C2C=CC(C(O)C3CC=CCC3)N(Nc3ccccc3)C2C1=O (stereo not given),1.24,-0.556,0.76,1.55,0.129,-0.0792,-0.0289,0.897,0.764,1.58
Cc1ccccc1C(O)C1C=CC2C(=O)N(c3ccccc3)C(=O)C2N1Nc1ccc(C#N)cc1 (stereo not given),1.22,-0.15,0.588,2.68,1.27,0.24,0.333,2.26,3.02,1.94
Cc1ccc(S[C@]2(C(=O)NCCN3CCOCC3)CC(=O)N(C3Cc4ccccc4C3)[C@@H]2c2ccc(CO)cc2I)cc1,0.0913,-1.69,-1.71,-0.0071,-0.0474,0.0718,-0.0553,0.79,0.0697,1.74
COc1ccc([Si](C)(C)[C@H]2[C@H](CC(=O)N3Cc4ccccc4C[C@H]3CO)O[C@@]3(C(=O)N(Cc4cccc(N5CCOC5=O)c4)c4ccccc43)[C@@H]2C)cc1,0.294,-3.42,0.91,-0.792,-1.13,-0.0731,-0.17,0.232,0.473,0.894
C=CCN1C(=O)[C@@]2(Cc3ccccc3)N=C(c3ccc(OCCCO)cc3)O[C@H]2c2ccccc21,0.974,-2.44,0.525,0.0185,0.192,-0.0814,0.0469,0.79,2.15,1.66
C=C(COC)/C(=C/C[C@H](OC(C)=O)c1ccc(OCCO)cc1)c1cnc2ccccc2c1,0.5,-0.773,0.523,0.339,0.214,-0.001,0.261,0.0107,0.458,1.56
CC(C)(C)OC(=O)CC[C@]1(C(=O)N2CCCCC2)N=C(c2ccc(OCCCO)cc2)O[C@H]1c1ccccc1,1.37,-1.66,0.538,1.68,-0.0194,0.0919,-0.138,0.248,1.89,2.02

Compound,composite z-score [1],z-score [2],composite z-score [3],composite z-score [4],composite z-score [5],composite z-score [6],composite z-score [7],composite z-score [8],composite z-score [9],composite z-score [10]
COc1cc2c(cc1OC)CN(C(=O)[C@H]1[C@@H]3C(=O)O[C@@H](c4ccccc4)[C@@H](c4ccccc4)N3[C@@H](c3ccccc3OCCO)[C@]13C(=O)Nc1ccc(C#CC4(O)CCCCCC4)cc13)CC2,-0.178,-2.36,0.519,1.16,-0.407,0.0676,0.0684,-0.356,1.02,1.83
CCOC(=O)C[C@H]1[C@H](OC(=O)c2cc3ccccc3oc2=O)[C@@H](NC(=O)C2CCCCC2)c2cc(OCCCO)ccc2N1C(=O)c1ccc2ccccc2n1,1.03,-0.26,0.4,0.242,-0.137,-0.0721,0.225,-0.188,0.767,0.131
CCCC[C@@H]1C[C@H]1[C@@H](NC(=O)c1ccccc1)c1ccccc1C(F)(F)F,1.38,-0.696,-0.641,1.04,1.09,-0.127,0.204,1.39,1.06,1.61
CCCC=C(CCC)[C@@H](NS(=O)(=O)c1ccc(-c2ccccc2)cc1)c1ccc(C(=O)OC)cc1,0.17,-1.35,0.0185,0.601,0.581,-0.104,0.0796,0.119,0.756,-0.214
O=C1NC(=O)C2C1C=CC(C(O)C=Cc1ccc([N+](=O)[O-])cc1)N2Nc1ccccn1 (stereo not given),-0.581,0.807,0.909,-0.438,-0.544,-0.14,0.265,-0.142,1.45,0.224
COCCCNC(=O)[C@@]1(Sc2ccc(C)cc2)CC(=O)N(Cc2cc(C(F)(F)F)cc(C(F)(F)F)c2)[C@@H]1c1ccc(CO)cc1I,-0.975,-1.22,-1.28,-0.0999,1.14,-0.147,0.267,0.942,0.339,-0.489
COCCOC(=O)N1C(=O)[C@@]2(c3cc(C#CCNC(N)=O)ccc31)[C@H](c1ccccc1OCCO)N1[C@H](c3ccccc3)[C@H](c3ccccc3)OC(=O)[C@H]1[C@@H]2C(=O)NC[C@H](O)c1ccccc1,1.44,-1.1,0.391,1.07,0.527,-0.0239,0.0639,0.385,0.867,2.05
Cc1ccc(S[C@]2(C(=O)O)CC(=O)N(Cc3cc(C(F)(F)F)cc(C(F)(F)F)c3)[C@@H]2c2ccc(CO)cc2I)cc1,-0.0997,-1.39,-2.05,-0.279,0.74,-0.0824,0.0767,0.181,0.598,-0.206
CC(=O)NCCCC[C@@H]1NC(=O)[C@@H]2C[C@H](C(=O)NCCCCCNC(=O)CS)[C@H](c3ccc(O)cc3)N2C1=O,0.364,1.22,-0.293,-0.592,0.503,-0.221,0.0284,-0.0315,0.0502,-0.46
O=C(NCc1ccccc1)[C@@]1(Cc2ccccc2)COC(c2ccc(OCCCO)cc2)=N1,1.4,-3.29,-0.702,0.588,0.687,-0.128,-0.0337,0.597,1.57,1.71
CO[C@@H]1COC(=O)[C@H](C)NC(=O)CC=C[C@@H](C)[C@H](NS(=O)(=O)c2ccc(C)cc2)COC(=O)CC=C[C@@H]1C,-0.232,0.108,0.46,-0.356,-0.239,-0.0718,-0.138,-0.246,0.117,-0.573
O=C(NCc1ccccc1)c1ccc(Br)cc1[N+](=O)[O-],-0.0303,-0.3,0.61,0.216,0.321,-0.0462,-0.141,-0.318,0.0817,1.29
CC[C@H]1C2=C3C(CC[C@H]4C(OC)OC[C@](C)([C@@H]34)N(C(=O)OC(C)(C)C)C2)C(CO)C1CO (stereo not given in full),1.37,-0.996,0.221,2.27,1.38,0.379,-0.349,-0.128,2.23,1.33
C=CCc1cccc([C@H]2N[C@H](C(=O)O)CC[C@@H]2C)c1,0.175,-0.222,0.956,-0.962,-1.26,-0.232,-0.271,-0.539,0.0883,-0.142
O=C(NCC(O)CO)[C@]1(Cc2ccccc2)N=C(c2ccc(OCCCO)cc2)O[C@@H]1c1ccccc1 (stereo not given in full),0.679,-0.378,-1.48,2.61,1.31,0.225,-0.0642,1.68,2.64,2.27
COc1ccc([Si](C)(C)[C@H]2[C@H](CCO)O[C@@]3(C(=O)N(Cc4ccc(N5CCCCC5=O)cc4)c4ccccc43)[C@@H]2C)cc1,0.247,-4.77,0.139,1.49,1.02,-0.116,0.0141,0.338,0.643,1.7
Cc1ccc(S[C@]2(C(=O)NCCCN(C)C)CC(=O)N(Cc3ccccc3)[C@@H]2c2ccc(CO)cc2I)cc1,0.544,-2.94,-0.941,0.453,0.728,-0.091,0.0756,1.09,0.0632,0.913

# — PubChem BioAssay
